Test results reported in PubChem BioAssay (NCI).
“And” between values parts separate entries of the source, which are not always exact repeats. Identical values can stand only once. About 83,000 compounds went through this panel and 20% of them were active in at least one assay; those are over-represented in the sample as a whole.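 Negative percent growth values reflect cell death: -40 means 40% of the cells present at the start died, and -100 means all died.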 A number with no mark means an inactive call. The source made the active and inactive calls. How the source made its calls: active means growth percent below 10; inactive means the rest.

Test system: MDA-MB-468 breast
Experiment: NCI-60 one-dose screen, 48 h (100 = growth as untreated, 0 = no growth, -100 = all killed)
Details: 10 µM unless noted

Compound | growth
COc1ccc2c(c1)C(=O)/C(=C/c1ccccn1)CC2 | 40.4%
CN(C)C(C)(C)CC(C)(C)C | 116%
CCN(CC)CCOc1ccc(C(=C(C)Cc2ccc(OC)cc2)c2ccc(OCCN(CC)CC)cc2)cc1 | -25.4% (active)
COc1cc2c(cc1-c1c(C)noc1C)ncc1nc(C3CCC(F)(F)CC3)n([C@H](C)COC(F)F)c12 | 33.6%
O=C(Nc1ccc(Br)cc1F)c1cc(Cl)ccc1O | -14.5% (active)
O=C(Nc1ccccn1)[C@H](O)[C@@H](O)C(=O)N1CCOCC1 | 119%
Oc1ccc(Br)cc1Sc1cc(Br)ccc1O | 82.3%
O=C(NC(=S)Nc1ccccn1)c1ccccc1 | 45.1%
Nc1ccc(Br)cc1C(F)(F)F | 110%
C#C[C@]1(O)CC[C@H]2[C@@H]3CC=C4c5sc(-c6cccc(F)c6)nc5CC[C@]4(C)[C@H]3CC[C@@]21C | 71.1%
COc1cc(C2=NN(C=O)C(c3cccc(Nc4ccnc5cc(C(F)(F)F)ccc45)c3)C2)cc(OC)c1OC (stereo not given) | 42.8%
Brc1ccc(Nc2nc(Nc3cnc4ccccc4c3)c3[nH]cnc3n2)cc1 | 65.5%
O=C1Nc2ccccc2/C1=N/c1nc(-c2ccc(Cl)cc2)cs1 | 59%
S=c1nc(-c2ccccc2)oc(=NC2CCCCC2)n1C1CCCCC1 | -42.1% (active)
O=C(CSc1ncccc1C(=O)O)Nc1ccc(Oc2ccccc2)cc1 | 101%
COC(=O)c1[nH]nc2c1C1(C(=O)N(C)c3ccccc31)C(C#N)=C(N)O2 (stereo not given) | 97.5%
CCN1CCN(C(=O)[C@]23CC[C@@H](C)[C@H](C)[C@H]2C2=CC[C@@H]4[C@@]5(C)C/C(=C/c6cccc(OC)c6OC)C(=O)C(C)(C)[C@@H]5CC[C@@]4(C)[C@]2(C)CC3)CC1 | 16.4%
COc1ccc(-c2cc(/C=C3\C(=O)Nc4ccc(OC)cc43)[nH]n2)cc1 | 19%
COc1cccc2c(=O)c3c(sc12)c(N1CCNCC1)nc1ccccc13 | 50.2%
COc1cc(C(=O)O/N=C(\N)Cc2cccc3ccccc23)cc(OC)c1OC | -72.1% (active)

Compound | growth
Cn1c(=O)c2c(nc(Cl)n2CCl)n(C)c1=O | 106%
CCCCN(CCCC)c1ccc(C(=N)c2ccc(N(C)C)cc2)cc1 | -76.5% (active)
Cn1c(N)c(N=Cc2ccccc2)c(=O)n(C)c1=O | 117%
CCN(CC)C(=S)SSC(=S)N(CC)CC | 77.7% and 111%
NCCNc1ccc2cc(-c3nc4ccccc4[nH]3)c(=O)oc2c1 | 94.9%
NC1[C@H]2CN(c3cnc(C(=O)Nc4cc(F)cc5cccnc45)cn3)C[C@@H]12 (stereo not given in full) | 3.36% (active)
CCN(CC)CCNc1ccc(C)c2sc3cc(Cl)ccc3c(=O)c12 | 14.4%
COc1ccc(Nc2ncccc2C(=O)NCc2cn(Cc3cccc(Oc4ccccc4)c3)nn2)cc1 | 4.17% (active)
N#C/C(=C\c1ccc(-c2ccc(F)cc2)o1)c1nc(-c2ccco2)cs1 | -47.2% (active)
Fc1ccc(Cc2ccc(F)cc2)cc1 | 104%
O=C(O)c1c2c(nc3ccccc13)Cc1ccccc1-2 | 128% and 89.3%
Cc1ccc(NC(C(=O)c2ccccc2)c2ccccc2)cc1 (stereo not given) | 8.06% (active)
NCCOc1ncccc1/C=C1\C2C=CC=CC2C2C=CC(F)=CC12 (stereo not given) | -7.18% (active)
COc1cc(C2C3=C(COC3=O)N(CCO)c3cc4c(cc32)OCO4)cc(OC)c1O (stereo not given) | -35.5% (active)
Cn1c2ccccc2c2c3c(c4c5cc(Br)ccc5n(C)c4c21)C(=O)N(O)C3=O | -0.278% (active)
CC(/C=C/C=C(\C)[C@H](O)[C@H](C)C(=O)O[C@H]1C[C@H](C)C=C2C=C[C@@]3(C)O[C@@H](O)CC(=O)[C@]3(C)[C@H]21)=C\C=C\C(=O)O | -21.9% (active)
Cc1ccc(N(CC(=O)Nc2ccc(S(=O)(=O)NC3CCN(C)CC3)cc2)S(=O)(=O)c2ccc(Cl)cc2)cc1 | 50.3%
COc1cc(OC)c(/C=C/S(=O)(=O)Cc2cnc(OC)c(N)c2)c(OC)c1 | 23.6%
CN(C)CCC(=O)c1ccc(Cl)cc1 | 97.3% and 97.2%
Cc1c(C(=O)NCCCc2ccccc2)sc2ncc(-c3ccc(Br)cc3)n12 | 108%
